Experimental data published in the OligoGym collection.

Biological target: GALT
Test: pooled miR-30 sensor sort-seq; sequence = guide strand
Conditions: shRNA
Note: reference of the scale not given here.

| Sequence | sensor-assay potency score (higher = more potent) |
| --- | --- |
| TATAGGCCTGCTGAGATCGCTC | -0.708 |
| TTCCTTCCTGAGTAGCTCCTGG | -0.401 |
| TGAGCAAGCATTTCGTAGCCAA | -0.524 |

Biological target: GAPDH
Test: as above
Conditions: shRNA

| Sequence | sensor-assay potency score (higher = more potent) |
| --- | --- |
| TTGTCATGGATGACCTTGGCCA | -0.37 |
| TGTTGTCATACTTCTCATGGTT | 0.0358 |
| ATATTGGAACATGTAAACCATG | -1.54 |
| AACATGTAAACCATGTAGTTGA | -0.65 |
| TATTGGAACATGTAAACCATGT | -0.597 |
| TTGGCAGGTTTTTCTAGACGGC | -0.926 |
| TCGCTGTTGAAGTCAGAGGAGA | -1.53 |
| TTGATGACAAGCTTCCCGTTCT | 0.0762 |
| TTGACAAAGTGGTCGTTGAGGG | -0.52 |
| TAAACCATGTAGTTGAGGTCAA | 0.434 |
| TAGTTGAGGTCAATGAAGGGGT | -0.233 |
| ATTTCCATTGATGACAAGCTTC | -1.07 |
| TTGATGGCAACAATATCCACTT | -0.344 |
| ATTGATGGCAACAATATCCACT | -0.562 |
| TTGAGGTCAATGAAGGGGTCAT | -0.473 |
| TTGGAACATGTAAACCATGTAG | -0.273 |
| TGAGCTTGACAAAGTGGTCGTT | 0.19 |
| TTCTCAGCCTTGACGGTGCCAT | -0.93 |
| TGGAACATGTAAACCATGTAGT | -0.878 |
| TTGCTGTAGCCAAATTCGTTGT | -1.2 |
| ATTGATGACAAGCTTCCCGTTC | -0.354 |
| ATGAGCTTGACAAAGTGGTCGT | 0.0447 |
| AATTCGTTGTCATACCAGGAAA | -1.59 |
| TTTTTCTAGACGGCAGGTCAGG | -1.01 |

Biological target: GATA4
Test: as above
Conditions: shRNA

| Sequence | sensor-assay potency score (higher = more potent) |
| --- | --- |
| GAAGTCGTCAAACATATCGAGA | -1.84 |
| TTCTGAGAAGTCGTCAAACATA | -1.72 |
| TTAGCAGTCGTCTTCTTTCCAG | -0.572 |
| TTGCTGGAAGCACCGCTGGCGG | -1.56 |
| TGACGGGAGACGCATAGCCTTG | -1.75 |
| TGACACACTCTCTGCCTTCTGA | -0.406 |
| TTGTTCTGGAGTCATTACCAGG | -1.25 |
| TTGGGCTTCCGTTTTCTGGTTT | -0.283 |
| TTGATGGGACGCATCTCCTCGC | -0.611 |
| TTGATGCCGTTCATCTTGTGGT | -0.805 |
| TTCGTGTTGCAGAATCTCTGGC | 0.947 |
| TAAAACAGAATCTTGGTTCAAA | 0.268 |
| AACGTCTGGGACACGGAGCTGC | 0.00321 |
